Source: PubChem
KDM5B inh: blocks human KDM5B histone demethylase activity; Q9UGL1; KDM5B demethylase, FDH-coupled NADH fluorescence (FDH is formaldehyde dehydrogenase); Potency, µM (titrated, usually from 57.7 µM), usual class: inhibitors; actives 2.6% (n = 220,000); AID 1347165; active means well fitted inhibition curve with a large enough effect; further: nearly all actives have a fitted effect of over 70% in size
Target sequence (Q9UGL1 whole entry, looked up): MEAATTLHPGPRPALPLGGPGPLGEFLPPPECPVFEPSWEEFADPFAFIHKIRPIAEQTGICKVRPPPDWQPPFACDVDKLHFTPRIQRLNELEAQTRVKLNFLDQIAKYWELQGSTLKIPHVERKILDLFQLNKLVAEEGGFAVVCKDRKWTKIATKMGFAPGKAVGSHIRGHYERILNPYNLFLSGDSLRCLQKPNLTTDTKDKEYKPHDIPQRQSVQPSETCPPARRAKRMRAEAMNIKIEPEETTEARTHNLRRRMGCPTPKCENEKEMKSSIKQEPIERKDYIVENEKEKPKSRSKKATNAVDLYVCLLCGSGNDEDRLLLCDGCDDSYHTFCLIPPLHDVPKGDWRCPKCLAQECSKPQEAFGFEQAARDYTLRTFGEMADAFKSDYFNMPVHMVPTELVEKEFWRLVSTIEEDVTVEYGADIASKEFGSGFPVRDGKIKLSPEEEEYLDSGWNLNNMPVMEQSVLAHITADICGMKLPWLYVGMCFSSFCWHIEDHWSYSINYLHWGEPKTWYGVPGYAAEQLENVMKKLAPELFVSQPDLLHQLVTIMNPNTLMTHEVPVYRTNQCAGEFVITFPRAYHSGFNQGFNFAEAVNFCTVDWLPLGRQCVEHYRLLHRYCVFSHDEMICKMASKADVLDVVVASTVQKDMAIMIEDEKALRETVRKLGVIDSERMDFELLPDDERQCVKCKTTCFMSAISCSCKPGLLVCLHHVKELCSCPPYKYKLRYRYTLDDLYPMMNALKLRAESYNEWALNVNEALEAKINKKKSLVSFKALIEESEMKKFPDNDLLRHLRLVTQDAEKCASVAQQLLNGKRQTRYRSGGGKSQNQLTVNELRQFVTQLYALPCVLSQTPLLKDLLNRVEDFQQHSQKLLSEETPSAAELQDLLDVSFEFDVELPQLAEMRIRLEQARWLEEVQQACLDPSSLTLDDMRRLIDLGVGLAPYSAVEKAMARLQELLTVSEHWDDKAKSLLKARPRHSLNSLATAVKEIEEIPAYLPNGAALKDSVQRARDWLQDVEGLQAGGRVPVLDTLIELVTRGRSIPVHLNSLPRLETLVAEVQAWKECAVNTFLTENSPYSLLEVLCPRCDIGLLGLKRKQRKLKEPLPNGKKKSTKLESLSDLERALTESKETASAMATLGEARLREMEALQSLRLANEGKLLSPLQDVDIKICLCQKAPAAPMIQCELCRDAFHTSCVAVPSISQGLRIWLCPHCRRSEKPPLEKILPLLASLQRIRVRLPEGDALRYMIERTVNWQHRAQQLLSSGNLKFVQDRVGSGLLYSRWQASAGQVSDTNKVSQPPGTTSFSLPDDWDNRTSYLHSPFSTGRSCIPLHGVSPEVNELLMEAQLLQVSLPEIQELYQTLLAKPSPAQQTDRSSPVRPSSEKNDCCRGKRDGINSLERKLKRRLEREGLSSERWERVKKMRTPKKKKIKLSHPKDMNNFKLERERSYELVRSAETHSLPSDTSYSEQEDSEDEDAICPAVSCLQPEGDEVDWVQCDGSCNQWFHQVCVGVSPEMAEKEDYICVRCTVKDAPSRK
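qHTS format, multiple compound concentrations. Buffer 50 mM HEPES pH 7.5/0.01% Tween-20; 200 nM KDM5BΔAP final; 10 min compound preincubation; substrate-mix levels 12.5 µM peptide, 25 µM α-KG, 0.25 mM NAD⁺; 30 min RT; ΔRFU.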
Hits are given with their value. Many of the other results were omitted from the sample, so hits are more common in it than they were.

Screening Fc1ccc(Nc2cc3c(cn2)CN(Cc2ccncc2)CCN3)cc1Cl returned KDM5B inh inactive.
Screening Cc1[nH]cnc1C(=O)O returned KDM5B inh inactive.
For c1cncc(-c2ccnc(NCCc3noc(C4CCCC4)n3)n2)c1 the results were KDM5B inh 32µM.
For COc1cc(NC(=O)C2=C(C)OCCS2)c(Cl)cc1C(=O)NCc1cccnc1 the results were KDM5B inh inactive.
For Cc1cc(C(=O)NC2CC2)c2c(C3CCCN3)noc2n1 (configuration not stated) the results were KDM5B inh inactive.
Screening O=C(c1nccc2ccccc12)N1CCC2(CC1)CC(CO)N(C(=O)c1ccccc1)C2 (configuration not stated) returned KDM5B inh inactive.
`CC1CCc2c(sc(NC(=O)c3ccccc3OC(F)F)c2C(N)=O)C1` (configuration not stated) gave KDM5B inh inactive.
`COc1ccc(CC(=O)N2CCC(Nc3nccnc3OC)CC2)cc1` gave KDM5B inh 28.2µM.
CC(=O)N1CCC2(CC1)CN(Cc1ccncc1)Cc1ccccc1O2 was read as KDM5B inh 56µM.
COC(=O)[C@@H]1Cc2nc[nH]c2CN1C(=O)c1ccc(-c2ccccc2)cc1 was read as KDM5B inh inactive.
O=C(Nc1ccccc1)N1Cc2[nH]cnc2C[C@H]1c1nc(-c2ccc3c(c2)OCO3)no1 was read as KDM5B inh inactive.
For O=C(Nc1cccc(S(=O)(=O)NC2=NCCC2)c1)C1(c2ccc(Cl)cc2)CCCC1 the results were KDM5B inh inactive.
Cn1c(N2CCN(C(=O)C[C@H]3NC(=O)c4ccccc4NC3=O)CC2)nc2ccccc21 was read as KDM5B inh inactive.
For COc1cccc(NC(=O)C(Cc2ccc(OC)cc2OC)c2nn[nH]n2)c1 (configuration not stated) the results were KDM5B inh inactive.
For CCOC(=O)CCNCc1ccccc1 the results were KDM5B inh inactive.
`O=C(C1CCCCn2nnnc21)N1CCc2nc(-c3cccnc3)[nH]c2C1` (configuration not stated) gave KDM5B inh inactive.
COc1ccccc1CNc1ccc2nnc(C)n2n1 was read as KDM5B inh inactive.
For C[S+](=O)([O-])c1cccc(NC(=O)Cc2c[nH]c3ncc(-c4ccccc4)cc23)c1 the results were KDM5B inh 31.6µM.
`COc1ccc(CNC(=O)c2noc(-c3ccc(C)cc3)n2)cc1` gave KDM5B inh inactive.
Screening COc1ccc(Cl)cc1-c1ccc2c(c1)C(=O)N1CC[C@H](NC(=O)c3cccs3)[C@H]1C(=O)N2 returned KDM5B inh 25µM.
Screening Cc1ccccc1C(=O)OCC(=O)Nc1cc(F)cc(F)c1 returned KDM5B inh inactive.
For COCc1cn2c(=O)n(C)cc(-c3cccc(F)c3)c2n1 the results were KDM5B inh inactive.
Screening COCc1nn2c(c1-c1ccccc1)NC(=O)CC2C(=O)Nc1ccc(OC)c(Cl)c1 (configuration not stated) returned KDM5B inh inactive.
CCCCc1ccc(NC(=O)Cn2ccn3nc(-c4ccccc4)c(CO)c3c2=O)cc1 was read as KDM5B inh 25µM.
For Cn1ccc2c(C(=O)NCc3cccnc3)nc(-c3cccc(N4CCOCC4)c3)cc21 the results were KDM5B inh inactive.
For COc1cccc(NC(=O)C2CCN(S(=O)(=O)c3c(C)noc3C)CC2)c1 the results were KDM5B inh inactive.
CCCCn1c(=O)[nH]c(=O)c2c1nc(COC(=O)C1(c3ccccc3)CCC1)n2CCC was read as KDM5B inh inactive.
Screening CC(C)c1noc(-c2cn(C3CCN(C(=O)c4ccc5[nH]ccc5c4)CC3)nn2)n1 returned KDM5B inh inactive.
CCN(Cc1nc(-c2ccccc2)no1)C(=O)Nc1ccccc1OC was read as KDM5B inh inactive.
`CCCc1noc(-c2ccn3c(CNC(=O)c4ccc(C)c(F)c4)nnc3c2)n1` gave KDM5B inh 28µM.
`O=S(=O)(CCCSc1nc2ccccc2s1)c1ccccc1` gave KDM5B inh inactive.
Screening O=C1c2cnc(-c3cccc(CO)c3)nc2OCCN1c1cccc(C(F)(F)F)c1 returned KDM5B inh inactive.
For CCCNC(=O)CCc1ccnc(N2CCCC2)c1 the results were KDM5B inh 22µM.
Screening CN1CCN(C(=O)C(C)(C)Oc2nn(CC3CC3)c3ccc(CN4CCCC4)cc23)CC1 returned KDM5B inh 35µM.
For COc1ccc(OCC2(C)COc3ccc(C(=O)N(C)CCN(C)C)cc3N2)cc1 (configuration not stated) the results were KDM5B inh inactive.
COc1ccccc1NC(=O)N1CCCC(Cn2c(C)nc3cccnc32)C1 (configuration not stated) was read as KDM5B inh inactive.
CCCCCCCOc1ccc(C=Nc2ccc(CCCC)cc2)c(O)c1 was read as KDM5B inh inactive.
`CN(C)C[C@@H]1CN(c2ncccn2)C[C@H]1NS(=O)(=O)Cc1ccc(F)cc1` gave KDM5B inh 25µM.
For CC(=O)N1N=C(c2cccc(NS(C)(=O)=O)c2)CC1c1ccc2nccnc2c1 (configuration not stated) the results were KDM5B inh inactive.
For COc1ccc(C2=NOC3(CCN([S+](=O)([O-])c4c(C)noc4C)C3)C2)cc1 (configuration not stated) the results were KDM5B inh inactive.
`CC(C)CNc1oc(-c2ccco2)nc1S(=O)(=O)c1ccc2c(c1)OCCO2` gave KDM5B inh inactive.
`O=C(Nc1cccnc1)c1cc(-c2ccccc2F)cc2c1OCCN2Cc1cccnc1` gave KDM5B inh 35.5µM.
For COc1ccc(C(=O)NCc2nc(-c3cccs3)no2)cc1 the results were KDM5B inh inactive.
For CCNC(=O)COC(=O)c1cc(Cl)cc(Cl)c1 the results were KDM5B inh inactive.
For COc1cc(Cl)cc(C(=O)N2CCC3(CCCNC3)C2)c1 (configuration not stated) the results were KDM5B inh inactive.
For O=C(COc1ccc(-n2cnnn2)cc1)NC1CC1 the results were KDM5B inh inactive.
For Cc1ccc(C(=O)N(Cc2cccs2)c2ccccn2)cc1 the results were KDM5B inh inactive.
`O=C(CN1CCN(c2nc(-c3ccccn3)nc3scc(-c4ccccc4)c23)CC1)N1CCCC1` gave KDM5B inh inactive.
For CC(=O)Nc1cccc(-c2nc3cc(Cl)cc(Cl)c3o2)c1 the results were KDM5B inh inactive.
`O=C(N[C@H]1CCN2C(=O)c3ccccc3NC(=O)[C@H]12)C1CCCC1` gave KDM5B inh inactive.
For Cc1nc(N2CCC(NC(=O)c3cccc4[nH]ccc34)CC2)cc(C(F)(F)F)n1 the results were KDM5B inh 28µM.
Cc1ccc(C)c(Nc2nc(NCc3ccco3)c3ccccc3n2)c1 was read as KDM5B inh inactive.
`O=S(=O)(c1ccc2c(c1)OCCO2)c1nc(-c2ccco2)oc1NCCCn1ccnc1` gave KDM5B inh inactive.
`O=C(Nc1ccc(N2CCOCC2)cc1)/C(=C/c1cccs1)c1ccc(-c2ccccc2)cc1` gave KDM5B inh inactive.
Screening CN(Cc1ccc(-c2ccc(Cl)cc2)o1)C(=O)CNC(=O)c1ccccc1 returned KDM5B inh inactive.
